Most compounds without a hit are left out; they make up all but 6.9% or so of the library.
ASM inhibitor: blocks human secretory acid sphingomyelinase; AID 504937; Potency, µM (highest dose often 57.5 µM), for inactives: at the highest dose activity change, negative = inhibition, most hits filed as inhibitors; placental ASM, HMU-PC fluorogenic substrate, 60 min; 0.006% of 340,000 active; P17405; further: potency means the concentration at half of the fitted maximal effect
Target sequence (P17405 47-631 limits assumed): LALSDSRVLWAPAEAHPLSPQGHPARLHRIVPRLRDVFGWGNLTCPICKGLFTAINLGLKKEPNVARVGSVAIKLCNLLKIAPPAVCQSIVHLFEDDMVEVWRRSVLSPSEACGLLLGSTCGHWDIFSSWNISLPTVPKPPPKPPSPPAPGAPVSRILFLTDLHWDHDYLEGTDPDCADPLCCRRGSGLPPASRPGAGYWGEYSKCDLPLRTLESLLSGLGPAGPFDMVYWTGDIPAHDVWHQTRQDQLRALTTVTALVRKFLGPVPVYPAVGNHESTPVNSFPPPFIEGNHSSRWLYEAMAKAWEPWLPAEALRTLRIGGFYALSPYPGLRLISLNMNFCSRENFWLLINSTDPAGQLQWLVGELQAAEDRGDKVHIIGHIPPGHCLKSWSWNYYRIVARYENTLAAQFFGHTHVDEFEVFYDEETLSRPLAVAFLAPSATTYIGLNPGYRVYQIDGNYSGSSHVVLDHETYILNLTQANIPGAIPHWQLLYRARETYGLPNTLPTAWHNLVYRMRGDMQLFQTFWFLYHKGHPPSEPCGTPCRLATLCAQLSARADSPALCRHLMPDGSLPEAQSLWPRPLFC
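Fluorescence read-out (Ex 386 nm, Em 447 nm) after stopping the reaction at pH 10. Enzyme: ASM from human placenta; substrate HMU-PC0, 9 uM final; 60 min, 37 °C. Compound preincubation 10 min, ambient temperature.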
MCF10A rereplic: DNA re-replication induction in MCF 10a cells | MCF 10A DNA re-replication, Hoechst nuclear intensity, 48 h | 2.9% of 350,000 active | Potency, µM (doses to about 46.1 µM), without a hit: top-dose activity, positive = re-replication, most hits filed as activators | AID 624296; further: potency means the concentration at half of the fitted maximal effect; % of control where 0% means no effect; nearly all actives have a fitted effect of over 50% in size
KB-V1 cytotox: KB-V1 MDR subline cytotoxicity; AID 1347076; KB-V1 MDR cells viability, CellTiter-Glo, 72 h; Potency, µM (top dose mostly 46.1 µM), hits mostly cytotoxic; 3.4% of 400,000 active; further: potency means the concentration at half of the fitted maximal effect; on the % scale 0 is the no-effect control and ±100 the full control effect; nearly all actives have a fitted effect of over 60% in size
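Cells of the MDR subline KB-V1 are plated, dosed with compound at multiple concentrations, and incubated 72 h at 37 degrees C; CellTiter-Glo is then added and luminescence read after 10 min.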
Giardia killer: Giardia lamblia killing | AID 540267 | activity change, % at 7.66 µM, hits read low | 0.15% of 340,000 active | Giardia lamblia trophozoite viability; in the data active means activity change below about -80%; inconclusive means between about -30% and that limit;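 further: parasites exposed to compound for two days anaerobically before the ATP read; on the % scale 0 is the no-effect control and ±100 the full control effect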
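Anaerobic 48 hrs incubation at 37 deg C of 100 trophozoites/well with test compounds; ATPLite 1-Step luminescence, 15-30 min RT, reports cellular ATP as viability.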
SW480 rerep: DNA re-replication induction in SW480 cells. Potency, µM (series often up to 46.1 µM), for inactives: top-dose re-replication activation, actives largely listed as activators. SW480 DNA re-replication, Hoechst DNA content imaging, 48 h. 1.8% of 340,000 active; further: potency means the concentration at half of the fitted maximal effect; % of control where 0% means no effect; nearly all actives have a fitted effect of over 55% in size
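Compounds, transferred as 23 nL by pin tool, were incubated with cells for 48 hr; DNA content per nucleus was then quantified by Hoechst staining and fluorescence plate imaging.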
KB-3-1 tox: kills parental KB-3-1 adenocarcinoma cells | KB-3-1 viability, CellTiter-Glo ATP luminescence, 72 h | Potency, µM (top dose mostly 46.1 µM), usual class: cytotoxic | 1.4% of 400,000 active | AID 1347075; further: potency means the concentration at half of the fitted maximal effect; on the % scale 0 is the no-effect control and ±100 the full control effect; nearly all actives have a fitted effect of over 60% in size
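Cytotoxicity measured as CellTiter-Glo luminescence after 72 h at 37 C. Compound titrations were pinned onto drug-naive KB-3-1 parental adenocarcinoma cells grown in DMEM with 10% FBS, and normalized data fitted to concentration-response curves.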
* = called active by the depositor; i = inactive; ? = inconclusive; . = no result shown; ! = a repeat was not active; [ ] = another dose, or the depositor's remark. Unless noted, the call rests on the fitted dose curve; in most records, active means well fitted curve in the direction sought with a large enough effect; inconclusive means small, poorly fitted or top-dose-only effect, or another doubt; inactive means no such curve, though single readings can be large; an effect the other way counts as inactive or inconclusive.

SMILES | ASM inhibitor | MCF10A rereplic | KB-V1 cytotox | Giardia killer | SW480 rerep | KB-3-1 tox
CCSc1nsc(NC(=O)Nc2ccc(F)cc2F)n1 | -10.8% | ? | 14.6µM* | -9.8 | 0.0% | ?
CC(=O)Nc1cc(C(=O)OCC(=O)c2ccc(Cl)cc2Cl)ccc1C | -0.5% | 7.6% | ? | 0.5 | -5.2% | i
Clc1ccc2c(c1)-n1cc(-c3ccccc3)nc1CO2 | . | . | i | . | . | i
O=C(O)c1ccc(N/N=C/c2cc3cc4c(cc3nc2Cl)OCCO4)cc1 | 0.6% | 13µM* | i | -88.4* | ? | i
CC(C)Cc1cc(C(=O)Nc2sc3c(c2C#N)CCC3)no1 | -6.6% | 2.0% | i | 16.1 | 1.1% | i
CCOC(=O)C1=C(Nc2ccccc2)CC(C)(O)C(C(=O)OCC)C1c1ccc(Br)cc1 (configuration not stated) | -14.4% | 5.4% | 23.1µM* | 7.2 | ? | ?
Cc1ccc(C(=O)Nc2ccccc2[N+](=O)[O-])cc1S(=O)(=O)N1CCOCC1 | -5.1% | ? | ? | -20.0 | ? | ?
Cc1nc2c(OCc3ccc(C#N)cc3)cccn2c1N(C)Cc1cccs1 | . | . | 14.6µM* | . | . | ?
CC(C)(C)c1ccc(C(=O)N2CCN(CCNC(=O)C(=O)NCc3ccccc3)CC2)cc1 | -0.2% | -1.0% | 7.31µM* | ? | -3.1% | i
COc1ccc(S(=O)(=O)Nc2cc(C)c(O)c(S(=O)(=O)c3ccccc3)c2)cc1 | -0.2% | -0.7% | 16.4µM* | 16.4 | 0.7% | i
CNc1c(NS(=O)(=O)c2cc(OC)ccc2OC)c(=O)oc2ccccc12 | -6.0% | 3.9% | i | -11.6 | 5.0% | i
Cc1ccc(NS(=O)(=O)c2c(C)nc3sc(C)c(C)n3c2=O)cc1F | . | . | i | . | . | i
O=C(Cn1c(=O)n(CC2CCCO2)c(=O)c2ccccc21)Nc1ccc(F)cc1F (configuration not stated) | . | . | i | . | . | i
CN(c1ccccc1)S(=O)(=O)c1ccc(C(=O)Nc2nnc(-c3ccco3)o2)cc1 | 1.2% | 2.7% | ? | -1.9 | 20.6µM* | ?
Cc1ccc(Cn2nnc3c(=O)n(CC(=O)NCc4ccco4)cnc32)cc1 | -1.1% | ? | ? | -1.7 | ? | 23.1µM*
O=[N+]([O-])c1ccc2[nH]c(=S)sc2c1 | -1.0% | ? | 11.6µM* | -15.8 | -1.1% | ?
Cc1ccc(NC(=O)c2ccc3c(O)c(S(=O)(=O)c4ccccc4)c(=O)[nH]c3c2)cc1Cl | . | . | i | . | . | i
Cc1nnn(-c2nonc2N)c1C(=O)N/N=C/c1ccccc1O | 2.0% | -4.4% | ? | -13.2 | 2.59µM* | ?
CC(C)(C)c1ccc(NC(=O)CON=C(N)c2ccccc2)cc1 | 4.4% | 14.7% | i | 18.1 | 0.291µM* | i
COc1ccc(-c2ccoc2)cc1C1C2C=CCC(C)C2C(=O)N1Cc1ccccc1 (configuration not stated) | . | . | . | -2.7 | . | .
O=C(NCC1CCCN1S(=O)(=O)c1cccs1)c1ccc(Cl)cc1 (configuration not stated) | -2.2% | 12.8% | ? | ? | -16.0% | i
O=C(c1ccccc1)c1ccccc1 | -1.5% | -2.0% | i | 6.9 | 0.4% | i
COc1ccc(CN2CCN(c3ccccc3OC)CC2)cc1OC | -2.5% | 2.06µM* | ? | 7.2 | -17.1% | i
COc1ccccc1CNC(=O)c1ccc(N2CCCC2)c(NC(=O)NCc2ccccc2)c1 | . | . | i | . | . | i
O=C(Oc1c(Cl)cc(Cl)c2cccnc12)N1CCCCC1 | -1.4% | 5.1% | i | -5.0 | 6.9% | i
SMILES | ASM inhibitor | MCF10A rereplic | KB-V1 cytotox | Giardia killer | SW480 rerep | KB-3-1 tox
COc1ccc(O)c(C(=O)c2cc(C(=O)NCCc3ccccc3)c(=O)n(CCc3ccccc3)c2)c1 | -14.9% | 6.3% | 2.06µM* | 7.7 | 1.2% | i
CCC(C)Sc1ccc(-c2nc3cnccn3c2NC2CCCCC2)cc1 (configuration not stated) | i | ? | ? | -7.9 | ? | ?
CCCCNc1ccc2c3c(cccc13)C(=O)N(CCCC)C2=O | ? | 7.31µM* | ? | -13.6 | 20.6µM* | i
COCCN(C(=O)c1cccc(-n2cnnn2)c1)c1c(N)n(CC(C)C)c(=O)[nH]c1=O | . | 1.3% | i | -11.0 | -68.7% | i
CCc1cc2c(=O)c(-c3ccc4c(c3)OCCO4)coc2cc1OS(C)(=O)=O | -0.1% | 10.9% | ? | -2.9 | 9.2µM* | ?
CCOc1ncccc1C(=O)N1CCN(c2cccc(C)c2C)CC1 | -7.4% | ? | ? | -7.7 | 0.731µM* | 1.03µM*
Cc1ccc(-n2nc3c(=O)n(CCCC(=O)NCCc4ccccc4Cl)nc(C)c3c2C)cc1 | . | . | . | -21.8 | . | .
CC(=O)c1ccc(NC(=O)CN2C(=O)CCc3cc(S(=O)(=O)N4CCC(C)CC4)ccc32)cc1 | . | . | ? | . | . | i
Cc1nc2ccc(S(=O)(=O)Nc3ccccc3C)cc2s1 | -2.6% | ? | 18.4µM* | 12.7 | ? | ?
C=CCn1c(COc2ccccc2F)nnc1SCC(=O)c1c[nH]c2ccccc12 | -2.6% | 17.3% | 13µM* | 11.8 | -5.6% | ?
Cn1c(=O)c(=O)n(C)c2cc(N3CCCC3)c(NC(=O)c3ccccc3F)cc21 | . | . | i | . | . | i
COc1ccc(C(=O)Nc2ccccc2[N+](=O)[O-])cc1S(=O)(=O)N1CCOCC1 | -0.3% | ? | . | 16.1 | 18.4µM* | .
COc1cc2c3nnc(-c4ccc(F)cc4)c-3cn(Cc3ccc(C)cc3)c2cc1OC | 43.0% | ? | i | 14.3 | 1.0% | ?
CN1C(=O)C(C)(C)c2cc(S(=O)(=O)N3CCCC3C(=O)Nc3ccc(F)cc3)ccc21 (configuration not stated) | . | . | i | . | . | i
Cc1cccc(Nc2nc(N)nc(CN3CCN(Cc4ccc5c(c4)OCO5)CC3)n2)c1 | 6.8% | 7.9% | 14.6µM* | -6.6 | -1.1% | i
CN1C(=O)C(O)(CC(=O)c2ccccn2)c2cc(Br)ccc21 (configuration not stated) | 1.2% | ? | 7.31µM* | 8.4 | ? | ?
CC1CCC2(CC1)NC(=O)N(CC(=O)Nc1ccc(F)cc1)C2=O (configuration not stated) | -1.9% | ? | i | -16.6 | ? | i
Cc1sc2ncnc(SCC(=O)N3CCC(c4noc5ccc(F)cc45)CC3)c2c1C | -5.7% | -2.3% | 10.3µM* | -18.6 | -11.6% | i
Cc1ccc(C)c(N2CCN(C(=O)Cn3ncc4ccsc4c3=O)CC2)c1 | . | . | 4.11µM* | . | . | 16.4µM*
CC1=C(C(=O)OCc2ccc(C)cc2)C(c2ccccc2F)CC(=O)N1 (configuration not stated) | . | . | i | . | . | i
Cc1[nH]n2c(=O)c3c(nc2c1-c1ccccc1)CCC3 | 3.9% | 25.3% | i | -2.0 | 6.7% | i

Bioassay records as filed in PubChem.
